# The supplement of paper PMC9135407
# Counter-ions that a name gives are not always drawn. In all, about 5,800 compounds went through this assay and about 620 (11%) showed activity. What follows is part of a selection rich in actives, with near analogues and random picks from the rest. Unmarked numbers belong to inactive results.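 The calls were made as follows: active = score above a cut-off or among the top three wells of a plate; in these data no inactive exceeds 0.85.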
# Tested on: primary human hepatic stellate cells (donor 1)
# Assay: scaled lipid accumulation score (0 = DMSO-like, 1 = nortriptyline-like); higher = stronger HSC inactivation (lipid re-accumulation), active = hit call of the paper
# Conditions: 48 h
# [1] = library stock concentration: 80 uM
# [2] = library stock concentration: 400 uM
# [3] = library stock concentration: 2 mM
# [4] = library stock concentration: 10 mM
# [5] = library stock concentration: 3.33 mM
# [6] = library stock concentration: 1 mM
smiles,measurement,setting,value
CCN1CCN(Cc2ccc(NC(=O)c3ccc(C)c(Oc4ccnc5[nH]ccc45)c3)cc2C(F)(F)F)CC1,scaled lipid accumulation score,[1],0.069
same,scaled lipid accumulation score,[2],0.308
same,scaled lipid accumulation score,[3],0.809
same,scaled lipid accumulation score,[4],0.792
COC(=O)N1CCN(Cc2cccc(NC(=O)Nc3ccc(C)nc3)c2F)CC1,scaled lipid accumulation score,[5],≤ 0
same,scaled lipid accumulation score,[4],0.038
CCN1CCN(Cc2ccc(Nc3ncc4c(n3)N(C)c3ccccc3C(=O)N4C)cc2C(F)(F)F)CC1,scaled lipid accumulation score,[1],0.012
same,scaled lipid accumulation score,[2],0.132
same,scaled lipid accumulation score,[3],0.243
same,scaled lipid accumulation score,[4],0.479
Cc1ccc(C(=O)Nc2ccc(CN3CCN(C)CC3)c(C(F)(F)F)c2)cc1C#Cc1cnc2cccnn12 [listing 1 of 2 here],scaled lipid accumulation score,[5],1.06 (active)
Cc1ccc(C(=O)Nc2ccc(CN3CCN(C)CC3)c(C(F)(F)F)c2)cc1C#Cc1cnc2cccnn12 [listing 2 of 2 here],scaled lipid accumulation score,[1],0.459
same,scaled lipid accumulation score,[4],0.533
CCN1CCN(Cc2ccc(NC(=O)c3ccc(C)c(/C=C/c4cnc5[nH]ccc5c4OC)c3)cc2C(F)(F)F)CC1,scaled lipid accumulation score,[3],0.888 (active)
same,scaled lipid accumulation score,[4],1.11 (active)
Cc1ccc(C(=O)Nc2ccc(CN3CCN(C)CC3)c(C(F)(F)F)c2)cc1C#Cc1cnc2[nH]ncc2c1,scaled lipid accumulation score,[5],0.479
same,scaled lipid accumulation score,[4],0.258
"CCCCC/C=C\C/C=C\CCCC/C=C\CCCC(=O)O [5(Z),11(Z),14(Z)-Eicosatrienoic Acid]",scaled lipid accumulation score,[6],≤ 0
CC(S)C(=O)NCC(=O)O (stereo not given) [Tiopronin],scaled lipid accumulation score,[5],≤ 0
same,scaled lipid accumulation score,[4],≤ 0
CC(S)C(=O)NCC(=O)O (stereo not given),scaled lipid accumulation score,[4],≤ 0
CCCCCCCC/C=C\CCCCCCCCCCCC(=O)O [13(Z)-Docosenoic Acid],scaled lipid accumulation score,[6],0.016
"CCC(CO)Nc1nc(NCc2ccccc2)c2ncn(C(C)C)c2n1 [Roscovitine, (S)-Isomer]",scaled lipid accumulation score,[5],≤ 0
CC1(C)S[C@@H]2[C@H](/N=C/N3CCCCCC3)C(=O)N2[C@H]1C(=O)O,scaled lipid accumulation score,[4],≤ 0
CCCCC[C@@](C)(O)/C=C/[C@H]1C=CC(=O)[C@@H]1C/C=C\CCCC(=O)O [15(R)-15-methyl Prostaglandin A2],scaled lipid accumulation score,[6],≤ 0
"CCCCc1c(-c2ccc(O)cc2)[nH]c2nccnc12 [Aloisine A, RP107]",scaled lipid accumulation score,[5],≤ 0
O=C(O)COc1cccc(-c2ocnc2-c2nc(-c3ccccc3)c(-c3ccccc3)o2)c1,scaled lipid accumulation score,[4],≤ -0.006
OCCOCCN1CCN(C2=Nc3ccccc3Sc3ccccc32)CC1 [Quetiapine],scaled lipid accumulation score,library stock concentration: 5.2 mM,≤ 0
CN1CCN(C2=Nc3ccccc3Sc3ccc(Cl)cc32)CC1 [Clothiapine],scaled lipid accumulation score,library stock concentration: 5.8 mM,0.413
OCCOCCN1CCN(C2=Nc3ccccc3Sc3ccccc32)CC1,scaled lipid accumulation score,[4],0.251
OCCOCCN1CCN(C2=Nc3ccccc3Sc3ccccc32)CC1 [Quetiapine fumarate],scaled lipid accumulation score,library stock concentration: 2.3 mM,0.28
OCCOCCN1CCN(C2=Nc3ccccc3Sc3ccccc32)CC1 [Quetiapine Fumarate],scaled lipid accumulation score,[5],0.061
O=C(O)C=CC(=O)O.OCCOCCN1CCN(C2=Nc3ccccc3Sc3ccccc32)CC1.OCCOCCN1CCN(C2=Nc3ccccc3Sc3ccccc32)CC1 [Quetiapine Fumarate],scaled lipid accumulation score,[4],1.06 (active)
CCCCC[C@@H](O)/C=C/[C@H]1C(=O)C[C@H](O)[C@@H]1C/C=C\CCCC(=O)O [15(R)-Prostaglandin D2],scaled lipid accumulation score,[6],≤ 0
O=C([O-])[C@H]1/C(=C/CO)O[C@@H]2CC(=O)N21.[Li+] [Clavulanate lithium],scaled lipid accumulation score,library stock concentration: 9.7 mM,≤ 0
CCS(=O)(=O)Nc1ccc2[nH]c(O)c(C(=Nc3ccc(CN4CCCCC4)cc3)c3ccccc3)c2c1 [Hesperadin],scaled lipid accumulation score,[5],≤ 0
same,scaled lipid accumulation score,[4],0.147
Cl.N=C(N)NCCC[C@H](N)C(=O)O,scaled lipid accumulation score,[4],≤ 0
O=S(=O)(O)Oc1ccc(C(c2ccc(OS(=O)(=O)O)cc2)c2ccccn2)cc1 [Sodium Picosulfate],scaled lipid accumulation score,[5],≤ 0
same,scaled lipid accumulation score,[4],≤ -0.001
Cc1ccc(C(=O)Nc2cccc(C(F)(F)F)c2)cc1Nc1nc(-c2cccnc2)nc2c1cnn2C [listing 1 of 2 here],scaled lipid accumulation score,[5],0.942 (active)
same,scaled lipid accumulation score,[4],0.959 (active)
Cc1ccc(C(=O)Nc2cccc(C(F)(F)F)c2)cc1Nc1cncc(C(N)=O)c1,scaled lipid accumulation score,[1],≤ 0
same,scaled lipid accumulation score,[2],0.035
same,scaled lipid accumulation score,[3],≤ 0
same,scaled lipid accumulation score,[4],0.142
Cc1ccc(C(=O)Nc2cccc(C(F)(F)F)c2)cc1Nc1nc(-c2cccnc2)nc2c1cnn2C [listing 2 of 2 here],scaled lipid accumulation score,[1],≤ -0.016
same,scaled lipid accumulation score,[2],≤ -0.016
same,scaled lipid accumulation score,[3],≤ -0.016
same,scaled lipid accumulation score,[4],0.726
